Assay [1] concerns the target Transcription factor E2F1 (Homo sapiens) (UniProt Q01094). The assay can be described thus: ATG_E2F_CIS: Attagene CIS-FACTORIAL HepG2 Assay for human E2F Transcription Factor 1 (AID 2282935). The following applies: HepG2 Attagene cis-reporter, E2F reporter RNA transcripts; actives raise or lower the signal. The essentials: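 First, HepG2 cells were transfected with reporter transcription units. Next, they were dosed for 24 h. Then RNA was isolated, converted to cDNA, PCR-amplified, FAM-labeled, HpaI-digested and analyzed by capillary electrophoresis.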

Assay [2] is described as follows: ATG_E_Box_CIS: Attagene CIS-FACTORIAL HepG2 Assay for human Enhancer Box (E-box) (AID 2282936). To be noted: HepG2 E-box cis-reporter transcription, actives raise or lower the signal. Summed up: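 Endogenous transcription factor activity was sensed in human HepG2 liver cells through transfected cis-promoter reporter units. After 24 h of dosing, total RNA was reverse-transcribed and reporter cDNA resolved by capillary electrophoresis.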

Assay [3] in a line: ATG_M_61_CIS: Attagene CIS-FACTORIAL HepG2 Assay for M61 Transcription Factor (Internal Marker) (AID 2282937). The following applies: HepG2 Attagene CIS-FACTORIAL M61 internal marker reporter; actives raise or lower the signal. Summed up: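 Endogenous transcription factor activity in HepG2 is read through transiently transfected cis-element reporter units. After 24 h dosing, RNA undergoes reverse transcription, PCR and primer extension with 6-FAM before capillary electrophoresis; DMSO-referenced bidirectional fit.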

A short description of assay [4]: ATG_M_19_CIS: Attagene CIS-FACTORIAL HepG2 Assay for M19 Transcription Factor (Internal Marker) (AID 2282939). To be noted: HepG2 Attagene CIS-FACTORIAL M19 internal marker reporter; actives raise or lower the signal. Summed up: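 Internal marker readout, fitted in both directions against DMSO, from HepG2 cells carrying transfected cis-element reporter constructs; RT-PCR and capillary electrophoresis of reporter mRNA after 24 h exposure.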

Assay [5] can be described thus: ATG_ERE_CIS: Attagene CIS-FACTORIAL HepG2 Assay for Estrogen Response Element (ERE) (AID 2282940). The following applies: HepG2 ERE cis-reporter, Attagene RNA transcript; actives raise or lower the signal. The essentials: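 After 24 h compound treatment, RNA from transfected HepG2 cells was reverse-transcribed, reporter cDNA PCR-amplified, FAM-labelled, HpaI-cut and resolved by capillary electrophoresis. ERE-driven cis reporter transcripts reflect endogenous factors; gain or loss scored against DMSO.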

Assay [6] in a line: ATG_Ets_CIS: Attagene CIS-FACTORIAL HepG2 Assay for human Erythroblast Transformation Specific (ETS) (AID 2282941). To be noted: HepG2 ETS cis-reporter transcription, actives raise or lower the signal. The essentials: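 Multiplexed reporter transcript profiling: HepG2, 24 h treatment, total RNA to cDNA, PCR, 6-FAM labelling, HpaI cut, capillary electrophoresis. Gain- or loss-of-signal fitted against DMSO.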

Assay [7] has as its target Hepatocyte nuclear factor 3-beta (Homo sapiens) (UniProt Q9Y261). In words: ATG_FoxA2_CIS: Attagene CIS-FACTORIAL HepG2 Assay for human Forkhead box A2 (FOXA2) (AID 2282942). The following applies: HepG2 cis-reporter transcription factor activity, 24 h; actives raise or lower the signal. The essentials:
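Reporter transcript induction is measured by fluorescence after capillary electrophoresis of RT-PCR products from HepG2 cells exposed 24 h. Cis-regulated reporter units report endogenous factor activity; curves fitted both directions against DMSO.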

A short description of assay [8]: ATG_FoxO_CIS: Attagene CIS-FACTORIAL HepG2 Assay for human Forkhead box O (FoxO) (AID 2282943). The following applies: HepG2 Attagene cis-reporter, FoxO element, mRNA; actives raise or lower the signal. The essentials: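 Values reflect reporter mRNA induction or loss in HepG2 cells 24 h post-dosing, fitted bidirectionally with DMSO as negative control and baseline. Detection used RT-PCR and fluorescence capillary electrophoresis.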

Assay [9] in a line: ATG_GATA_CIS: Attagene CIS-FACTORIAL HepG2 Assay for human GATA Binding Protein (AID 2282944). To be noted: HepG2 GATA cis-element reporter, Attagene multiplex mRNA; actives raise or lower the signal. Summed up:
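Reporter transcripts from a GATA cis-regulated unit, among multiplexed reporters in transfected HepG2 cells, were measured by RT-PCR with capillary electrophoresis after 24 h dosing. Induction or loss scored relative to DMSO.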

Assay [10] is described as follows: ATG_GLI_CIS: Attagene CIS-FACTORIAL HepG2 Assay for human Zinc Finger Protein GLI1 (AID 2282945). The following applies: HepG2, Attagene cis-factorial reporter mRNA, GLI element; actives raise or lower the signal. Summed up: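 HepG2 cells transiently transfected with cis-promoter multiplexed reporter units report endogenous transcription factor activity. After 24 h chemical exposure, reporter mRNA was quantified by RT-PCR, 6-FAM labelling, HpaI digestion and capillary electrophoresis, with bidirectional fitting against DMSO.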

Assay [11] has as its target Bile acid receptor (Homo sapiens) (UniProt Q96RI1). In words: ATG_IR1_CIS: Attagene CIS-FACTORIAL HepG2 Assay for human Nuclear Receptor Subfamily 1 Group H Member 4 (NR1H4), IR1 submotif (AID 2282946). The following applies: IR1 reporter transcription, actives raise or lower the signal. Summed up: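 Readout: reporter transcript levels by RT-PCR with fluorescent capillary electrophoresis, from HepG2 cells transiently transfected with multiplexed cis-regulated reporters and dosed 24 h. Gain- or loss-of-signal fitted versus DMSO negative control.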

Assay [12] can be described thus: ATG_GRE_CIS: Attagene CIS-FACTORIAL HepG2 Assay for human Glucocorticoid Response Elements (GRE) (AID 2282947). The following applies: HepG2 GRE cis-reporter, Attagene multiplex mRNA; actives raise or lower the signal. The essentials:
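Cells (HepG2) bearing transfected cis-promoter reporter transcription units were treated with chemical for 24 hours. Reporter mRNA was measured via RT-PCR with capillary electrophoresis, and activity was fitted in both directions relative to DMSO.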

The nature of assay [13]: ATG_ISRE_CIS: Attagene CIS-FACTORIAL HepG2 Assay for human Interferon Regulatory Factor 1 (IRF1) binding to an Interferon-Stimulated Response Element (ISRE) (AID 2282948). To be noted: HepG2 ISRE cis-reporter (Attagene), mRNA transcription readout; actives raise or lower the signal. The essentials:
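Signal reflects induction or loss of ISRE-linked reporter mRNA in transiently transfected HepG2 cells after a 24 h treatment, detected by fluorescent RT-PCR fragments on capillary electrophoresis and normalised to DMSO.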

A short description of assay [14]: ATG_M_32_CIS: Attagene CIS-FACTORIAL HepG2 Assay for M32 Transcription Factor (Internal Marker) (AID 2282949).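 Note: background control marker of the multiplexed CIS panel rather than a real target.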 The following applies: HepG2 Attagene cis-factorial M32 reporter, mRNA; actives raise or lower the signal. The essentials:
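HepG2 human liver cells transiently transfected with cis-promoter-driven multiple reporter transcription units, dosed 24 h. Reporter mRNA quantified by RT-PCR, FAM-labelled primer extension, HpaI digest and capillary electrophoresis; bidirectional fit versus DMSO baseline.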

Assay [15] in a line: ATG_M_06_CIS: Attagene CIS-FACTORIAL HepG2 Assay for M06 Transcription Factor (Internal Marker) (AID 2282950). The following applies: HepG2 Attagene CIS-FACTORIAL M06 internal marker reporter; actives raise or lower the signal. Summed up:
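Serves as a background control readout. Transfected HepG2 exposed to compounds for 24 h, then reporter transcripts quantified by fluorescent RT-PCR and capillary electrophoresis. Both directions fitted against DMSO baseline.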

For assay [16], the target named is Hypoxia-inducible factor 1-alpha (Homo sapiens) (UniProt Q16665). The assay can be described thus: ATG_HIF1a_CIS: Attagene CIS-FACTORIAL HepG2 Assay for human Hypoxia Inducible Factor 1 (HIF1A) (AID 2282951). The following applies: HepG2 Attagene cis-factorial HIF1a reporter transcription; actives raise or lower the signal. Summed up: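 Fluorescence intensity of capillary-separated, 6-FAM-labelled reporter amplicons gives mRNA induction in HepG2 cells carrying transfected cis-promoter reporter units; cells exposed 24 h, responses fitted up or down from DMSO.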

In assay [17] the target is Hepatocyte nuclear factor 6 (Homo sapiens) (UniProt Q9UBC0). In words: ATG_HNF6_CIS: Attagene CIS-FACTORIAL HepG2 Assay for human Hepatocyte Nuclear Factor 6 (HNF6) (AID 2282952). To be noted: HepG2 Attagene cis-factorial HNF6 reporter transcription; actives raise or lower the signal. The essentials: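 Endogenous factor activity read in transiently transfected HepG2 via promoter-regulated reporter transcripts. RNA harvested 24 h post-dosing, reverse-transcribed, PCR-amplified, FAM-labelled, HpaI-digested and resolved by capillary electrophoresis; fitted in both directions against DMSO.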

The target of assay [18] is Heat shock factor protein 1 (Homo sapiens) (UniProt Q00613). The assay can be described thus: ATG_HSE_CIS: Attagene CIS-FACTORIAL HepG2 Assay for human Heat Shock Transcription Factor 1 (HSE) (AID 2282953). The following applies: HepG2 HSE cis-reporter, Attagene RNA transcription; actives raise or lower the signal. Summed up:
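Endogenous transcription factor activity in transiently transfected HepG2, read as reporter mRNA by RT-PCR with fluorescent capillary electrophoresis after 24 h. Gain or loss of signal fitted versus DMSO baseline.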

A short description of assay [19]: ATG_MRE_CIS: Attagene CIS-FACTORIAL HepG2 Assay for human Metal Responsive Element (MRE) (AID 2282954). To be noted: HepG2 MRE cis-reporter transcription, Attagene multiplex; actives raise or lower the signal. The essentials:
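Cells were transfected with cis-promoter reporter transcription units, then dosed for 24 h. RNA was reverse-transcribed, amplified, fluorescently labelled and resolved by capillary electrophoresis, and activity was fitted in both directions relative to DMSO.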

Assay [20] can be described thus: ATG_EGR_CIS: Attagene CIS-FACTORIAL HepG2 Assay for human Early Growth Response 1 (EGR1) (AID 2282938). To be noted: HepG2 Attagene CIS-FACTORIAL EGR reporter mRNA; actives raise or lower the signal. The essentials: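 Activity is taken as induction or loss of reporter mRNA versus DMSO, fitted bidirectionally. Transcripts from cis-regulated reporter units in transiently transfected HepG2 were measured after 24 h by RT-PCR with capillary electrophoresis.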

Activity calls are given as the source filed them. Rule for the calls: active = hit-call score of the fitted dose curve at least 0.9, where 1 is the maximum; inactive = score below 0.9.

Usually AC50 stands for the midpoint of the concentration-response curve, whichever way the signal moves.

Sequence of Hepatocyte nuclear factor 6 (Homo sapiens) (Q9UBC0 whole entry, looked up): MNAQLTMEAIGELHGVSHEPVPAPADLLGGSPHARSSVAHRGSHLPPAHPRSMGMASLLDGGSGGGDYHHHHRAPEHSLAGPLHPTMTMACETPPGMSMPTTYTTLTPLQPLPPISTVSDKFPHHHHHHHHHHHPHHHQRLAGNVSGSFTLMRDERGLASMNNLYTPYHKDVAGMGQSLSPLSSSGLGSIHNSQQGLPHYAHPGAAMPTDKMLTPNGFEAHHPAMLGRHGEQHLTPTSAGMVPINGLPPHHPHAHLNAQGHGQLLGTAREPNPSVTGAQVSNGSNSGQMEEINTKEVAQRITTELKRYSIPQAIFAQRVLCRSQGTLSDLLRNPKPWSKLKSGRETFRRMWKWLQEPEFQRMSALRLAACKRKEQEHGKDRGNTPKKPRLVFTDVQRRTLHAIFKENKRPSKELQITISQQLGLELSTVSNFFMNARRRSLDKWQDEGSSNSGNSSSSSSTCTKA
Sequence of Hepatocyte nuclear factor 3-beta (Homo sapiens) (Q9Y261 whole entry, looked up): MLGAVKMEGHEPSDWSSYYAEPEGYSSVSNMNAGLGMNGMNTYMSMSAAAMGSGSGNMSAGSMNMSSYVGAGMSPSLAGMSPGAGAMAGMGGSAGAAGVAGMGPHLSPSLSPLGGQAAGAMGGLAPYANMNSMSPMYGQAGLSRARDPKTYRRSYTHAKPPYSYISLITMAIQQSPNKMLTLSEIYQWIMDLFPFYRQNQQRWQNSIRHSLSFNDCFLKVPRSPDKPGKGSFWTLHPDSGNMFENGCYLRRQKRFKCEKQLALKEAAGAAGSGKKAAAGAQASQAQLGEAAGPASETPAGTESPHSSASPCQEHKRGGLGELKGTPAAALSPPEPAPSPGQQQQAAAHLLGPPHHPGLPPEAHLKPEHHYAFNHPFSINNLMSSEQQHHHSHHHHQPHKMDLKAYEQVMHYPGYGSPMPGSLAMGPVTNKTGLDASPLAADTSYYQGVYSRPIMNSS
Sequence of Hypoxia-inducible factor 1-alpha (Homo sapiens) (Q16665 whole entry, looked up): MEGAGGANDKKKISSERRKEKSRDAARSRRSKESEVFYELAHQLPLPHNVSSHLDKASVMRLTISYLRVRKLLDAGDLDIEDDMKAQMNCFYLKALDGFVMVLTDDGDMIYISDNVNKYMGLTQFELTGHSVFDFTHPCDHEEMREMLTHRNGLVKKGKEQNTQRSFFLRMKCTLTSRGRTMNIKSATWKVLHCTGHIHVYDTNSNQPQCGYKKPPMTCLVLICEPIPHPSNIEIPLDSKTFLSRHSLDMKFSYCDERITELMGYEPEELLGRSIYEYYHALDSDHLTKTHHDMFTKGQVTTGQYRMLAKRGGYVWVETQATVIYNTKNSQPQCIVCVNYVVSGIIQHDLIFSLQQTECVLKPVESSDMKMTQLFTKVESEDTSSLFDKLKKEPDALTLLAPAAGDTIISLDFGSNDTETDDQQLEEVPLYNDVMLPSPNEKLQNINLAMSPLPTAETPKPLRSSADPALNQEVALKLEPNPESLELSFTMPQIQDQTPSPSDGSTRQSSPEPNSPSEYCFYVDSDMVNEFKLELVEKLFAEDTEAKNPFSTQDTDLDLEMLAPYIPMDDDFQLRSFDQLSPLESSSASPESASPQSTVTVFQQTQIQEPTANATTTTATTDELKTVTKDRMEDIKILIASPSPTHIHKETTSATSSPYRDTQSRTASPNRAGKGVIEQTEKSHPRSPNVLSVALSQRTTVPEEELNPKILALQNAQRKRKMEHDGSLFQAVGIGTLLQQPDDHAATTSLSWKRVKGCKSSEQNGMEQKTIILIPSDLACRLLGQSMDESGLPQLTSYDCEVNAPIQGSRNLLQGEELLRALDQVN
Sequence of Heat shock factor protein 1 (Homo sapiens) (Q00613 whole entry, looked up): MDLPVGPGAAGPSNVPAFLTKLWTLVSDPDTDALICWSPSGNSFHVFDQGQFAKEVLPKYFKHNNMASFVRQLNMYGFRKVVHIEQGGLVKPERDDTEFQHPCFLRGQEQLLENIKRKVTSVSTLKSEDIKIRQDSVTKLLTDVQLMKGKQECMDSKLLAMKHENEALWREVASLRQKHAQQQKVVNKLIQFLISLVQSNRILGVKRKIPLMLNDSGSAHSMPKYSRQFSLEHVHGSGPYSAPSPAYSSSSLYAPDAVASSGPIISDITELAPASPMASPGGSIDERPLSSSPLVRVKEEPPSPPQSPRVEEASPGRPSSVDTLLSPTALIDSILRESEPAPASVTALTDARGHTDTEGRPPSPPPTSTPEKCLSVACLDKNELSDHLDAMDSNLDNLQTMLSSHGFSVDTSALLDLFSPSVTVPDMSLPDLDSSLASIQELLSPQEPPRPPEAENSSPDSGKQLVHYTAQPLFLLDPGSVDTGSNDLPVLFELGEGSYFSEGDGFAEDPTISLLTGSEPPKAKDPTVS
Sequence of Transcription factor E2F1 (Homo sapiens) (Q01094 whole entry, looked up): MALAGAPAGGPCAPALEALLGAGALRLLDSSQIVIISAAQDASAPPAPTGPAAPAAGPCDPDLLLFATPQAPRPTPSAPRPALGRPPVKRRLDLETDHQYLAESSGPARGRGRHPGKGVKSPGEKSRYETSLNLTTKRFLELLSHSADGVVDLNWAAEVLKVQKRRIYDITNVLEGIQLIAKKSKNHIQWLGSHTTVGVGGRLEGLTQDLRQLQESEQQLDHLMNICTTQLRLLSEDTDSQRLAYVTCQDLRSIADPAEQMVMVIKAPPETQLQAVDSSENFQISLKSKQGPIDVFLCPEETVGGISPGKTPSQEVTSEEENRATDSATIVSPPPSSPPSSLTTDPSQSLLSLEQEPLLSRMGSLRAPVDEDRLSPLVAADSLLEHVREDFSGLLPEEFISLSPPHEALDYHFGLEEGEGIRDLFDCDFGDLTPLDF
Sequence of Bile acid receptor (Homo sapiens) (Q96RI1 whole entry, looked up): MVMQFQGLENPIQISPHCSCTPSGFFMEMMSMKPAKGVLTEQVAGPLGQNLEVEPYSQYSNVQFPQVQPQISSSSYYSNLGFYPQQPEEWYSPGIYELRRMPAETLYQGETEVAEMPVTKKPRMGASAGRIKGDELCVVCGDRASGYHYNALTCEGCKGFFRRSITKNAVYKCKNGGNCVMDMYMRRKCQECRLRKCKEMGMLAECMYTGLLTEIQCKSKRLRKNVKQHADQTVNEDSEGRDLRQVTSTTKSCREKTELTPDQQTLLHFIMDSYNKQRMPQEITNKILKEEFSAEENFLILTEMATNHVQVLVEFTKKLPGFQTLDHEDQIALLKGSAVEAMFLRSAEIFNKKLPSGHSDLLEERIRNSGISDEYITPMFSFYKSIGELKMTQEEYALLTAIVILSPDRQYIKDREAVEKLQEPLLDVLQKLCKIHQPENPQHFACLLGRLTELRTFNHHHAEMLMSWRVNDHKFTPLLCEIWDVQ

As to `Cc1nc(N(C)C)nc(OC(=O)N(C)C)c1C`, the result in assay [1], in assay [2], in assay [3], in [4], in assay [5] and in assay [6] was inactive. Moreover, the compound was called inactive in assay [7], in assay [8], in assay [9], in [10], in [11] and in assay [12]. Further, the result in [13], in assay [14], in assay [15], in assay [16], in [17] and in assay [18] was inactive. Besides, the compound was called inactive in assay [19].

Regarding `O=C(Nc1ccccc1-c1ccc(Cl)cc1)c1cccnc1Cl`, the result in assay [1], in assay [2], in [3], in assay [20], in [4] and in assay [5] was inactive. For the same compound, the call in assay [6], in [7], in [8], in assay [9], in assay [10] and in assay [12] was inactive. Besides, the compound was classed as inactive in [13], in assay [14], in assay [15], in assay [16], in assay [17] and in assay [18]. Also, in assay [19], the result was inactive.

Turning to `Cc1cc(C)nc(Nc2ccccc2)n1`, the compound was called inactive in assay [1], in [2], in assay [3], in assay [4], in [5] and in [6]. In addition, the result in assay [7], in assay [8], in [9], in assay [10], in [12] and in assay [13] was inactive. The result in [14], in assay [15], in assay [16], in [17] and in assay [19] was inactive. Besides, the AC50 in assay [20] was 50 µM (active).

For `O=c1n(Cl)c(=O)n(Cl)c(=O)n1Cl`, the result in [1], in assay [2], in [3], in assay [20], in assay [4] and in assay [5] was inactive. Besides, the compound was classed as inactive in assay [6], in assay [7], in [8], in [9], in assay [10] and in assay [12]. In addition, the result in assay [13], in assay [14], in [15], in assay [16], in assay [17] and in assay [18] was inactive. In addition, in [19], the call was inactive.
